Experiment [1] is described as follows: ACEA_ER_AUC_viability: ACEA Biosciences xCELLigence Real-Time Cell Analysis on Estrogen Receptor Agonism for Viability (AID 2283782).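 Further: hit means loss of impedance signal meaning reduced cell growth or viability.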 In short, it runs like this: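 Viability endpoint: reduced impedance area under the curve relative to DMSO, recorded by real-time electrode sensing over ~80 h of continuous exposure. Duplicate plates of T47D in hormone-depleted medium; eight concentrations, 1:4 dilutions, 100 uM maximum.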

Experiment [2] has as its target AR (gene 367) (UniProt P10275). Kind of experiment: ACEA_AR_antagonist_80hr: ACEA Biosciences xCELLigence Real-Time Cell Analysis on Androgen Receptor Antagonism for Proliferation (AID 2283787).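 Further: 22Rv1 human prostate cancer cells with growth followed by electrical impedance; hits lower the impedance growth signal relative to DMSO.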 In short, it runs like this:
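Impedance-based real-time growth of 22Rv1 prostate cells, read 80 h after dosing. Eight concentrations, 1:4 series, top 100 uM final (0.5% DMSO), n = 2; signal decrease scored against DMSO.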

Experiment [3] deals with AR (gene 367) (UniProt P10275). Briefly: ACEA_AR_agonist_80hr: ACEA Biosciences xCELLigence Real-Time Cell Analysis on Androgen Receptor Agonism for Proliferation (AID 2283783).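 Further: hits increase impedance growth signal above DMSO baseline.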 In short, it runs like this: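 Eight concentrations, 1:4 serial dilution from a 100 uM final top, in biological duplicate. Impedance-based real-time growth of 22Rv1 cells after overnight baseline, recorded hourly and read at 80 hours. Controls: testosterone, MG132, assay media.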

Among the data in PubChem BioAssay (EPA / NIEHS) are outcome and AC50 values, retold here.

The structures appear in SMILES notation. Results filed as inconclusive are left out. The source made the active and inactive calls. How the source made its calls: active means hit-call score of the fitted dose curve at least 0.9, where 1 is the maximum; inconclusive means response in the unintended direction; inactive means score below 0.9.

AR (gene 367), sequence (P10275 whole entry, looked up): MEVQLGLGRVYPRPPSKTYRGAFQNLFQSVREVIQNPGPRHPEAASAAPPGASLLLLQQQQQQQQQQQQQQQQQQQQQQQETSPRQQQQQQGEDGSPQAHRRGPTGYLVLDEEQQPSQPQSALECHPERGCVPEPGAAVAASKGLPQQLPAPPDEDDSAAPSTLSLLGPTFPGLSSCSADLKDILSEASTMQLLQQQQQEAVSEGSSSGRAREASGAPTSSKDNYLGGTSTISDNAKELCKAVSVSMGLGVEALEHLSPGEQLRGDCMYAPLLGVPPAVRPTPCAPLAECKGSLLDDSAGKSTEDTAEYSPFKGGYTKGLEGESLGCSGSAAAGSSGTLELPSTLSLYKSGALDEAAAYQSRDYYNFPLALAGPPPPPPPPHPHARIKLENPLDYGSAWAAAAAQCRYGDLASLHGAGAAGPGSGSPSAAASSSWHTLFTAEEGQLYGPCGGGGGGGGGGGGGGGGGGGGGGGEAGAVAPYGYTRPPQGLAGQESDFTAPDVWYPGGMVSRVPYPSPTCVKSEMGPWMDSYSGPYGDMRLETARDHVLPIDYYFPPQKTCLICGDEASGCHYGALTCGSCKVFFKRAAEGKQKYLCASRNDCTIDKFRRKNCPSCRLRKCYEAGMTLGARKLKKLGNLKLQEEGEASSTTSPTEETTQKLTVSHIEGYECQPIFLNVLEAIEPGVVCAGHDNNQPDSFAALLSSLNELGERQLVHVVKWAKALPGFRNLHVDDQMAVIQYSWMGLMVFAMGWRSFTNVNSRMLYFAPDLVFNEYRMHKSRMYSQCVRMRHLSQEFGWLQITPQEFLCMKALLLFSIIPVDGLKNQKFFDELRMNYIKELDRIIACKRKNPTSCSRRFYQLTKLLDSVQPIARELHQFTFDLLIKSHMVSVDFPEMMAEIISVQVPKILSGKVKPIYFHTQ

As for `CCCCC1CCC(O)CC1` (configuration not stated), the compound was classed as inactive (in experiment [1]; in the experiment with AR (gene 367) [2]).
Turning to `COc1ccc(N)c([N+](=O)[O-])c1`, the compound was classed as inactive in experiment [1].
Still for that read-out and setting: with `CCCC(C)=O` the entry was “inactive”.
Consider `BrCc1cccc(Oc2ccccc2)c1`, for which the result (in experiment [1]; with AR (gene 367) [2]) was inactive.
With `CC(=O)OCCCc1ccccc1`, the compound was classed as inactive in experiment [1].
Still for that read-out and setting: the same measure for `Cc1ccc(N)c(S(=O)(=O)O)c1`: “inactive”.
By AC50 is commonly meant the concentration at which the activity in the assay is half-maximal. For the compound `Nc1ccc(N)c2c1C(=O)c1ccccc1C2=O`, the compound was called inactive in experiment [1]. Moreover, the concentration at half-maximal activity (AC50) with AR (gene 367) [2] is 16.6 µM (active).
Turning to `CC(C)CCCCCCc1ccc(OCCOCCO)cc1`, the call (in experiment [1]; in the experiment with AR (gene 367) [3]; with AR (gene 367) [2]) was inactive.
Consider `COC(=O)c1ccc([N+](=O)[O-])cc1`, for which the AC50 in experiment [1] was 80.2 µM (active).
With `CC(=O)O[C@@H]1CC2CCC1(C)C2(C)C` (some centres not stated), the compound was classed as inactive (in experiment [1]; in the experiment with AR (gene 367) [2]).
Turning to `CC1(C)CCC[C@]2(C)[C@H]3CCO[C@]3(C)CC[C@@H]12`, in experiment [1], the half-maximal activity concentration (AC50) is 76.2 µM (active).
`CC/C=C\CC/C=C/CO`: in experiment [1], the AC50 was 50 µM (active).
As for `CCCCCCCCSCCO`, the concentration at half-maximal activity (AC50) in experiment [1] is 70.5 µM (active). The result in the experiment with AR (gene 367) [3] and in the experiment with AR (gene 367) [2] was inactive.
Take `CCc1ccc(O)cc1`: the call (in experiment [1]; in the experiment with AR (gene 367) [2]) was inactive.
`CCOC(=O)C1OC1c1ccccc1` (configuration not stated): the compound was called inactive in experiment [1].
Regarding `CCCC[O][Al]([O]CCCC)[O]CCCC`, the AC50 in experiment [1] was 59.3 µM (active).
Still for that read-out and setting: the same measure for `C=CCN(CC=C)CC=C`: 61.2 µM (active).
Regarding `CCCCCCCCCCCCCC(=O)OCC(O)CO` (configuration not stated), the AC50 in experiment [1] is 81.6 µM (active). Besides, the result with AR (gene 367) [2] was inactive.
On to `Cc1ccc(S(=O)(=O)Oc2ccc(N=Nc3ccc(-c4ccc(N=Nc5c(O)ccc6cc(S(=O)(=O)O)cc(S(=O)(=O)O)c56)c(C)c4)cc3C)cc2)cc1`, for which, in experiment [1], the outcome was inactive. Also, the half-maximal activity concentration (AC50) in the experiment with AR (gene 367) [2] was 5.11 µM (active).
As for `OCCc1ccccc1`, the outcome in experiment [1] was inactive.
On the same count and under the same terms, the same measure for `Nc1ccc(NCCO)c([N+](=O)[O-])c1`: “inactive”.
`CCc1cc(Cc2cc(CC)cc(C(C)(C)C)c2O)c(O)c(C(C)(C)C)c1`: the half-maximal activity concentration (AC50) in experiment [1] is 11.7 µM (active); in the experiment with AR (gene 367) [2], 24.1 µM (active).
For `C[C@H]1O[C@@H](O[C@H]2[C@@H](O)C[C@H](O[C@H]3[C@@H](O)C[C@H](O[C@H]4CC[C@@]5(C)[C@H](CC[C@@H]6[C@@H]5C[C@@H](O)[C@]5(C)[C@@H](C7=CC(=O)OC7)CC[C@]65O)C4)O[C@@H]3C)O[C@@H]2C)C[C@H](O)[C@@H]1O`, the concentration at half-maximal activity (AC50) in experiment [1] is 0.0803 µM (active); with AR (gene 367) [2], 0.00928 µM (active). Also, in the experiment with AR (gene 367) [3], the result was inactive.
Take `CC1CCC(C(C)C)C(O)C1` (configuration not stated): the result (in experiment [1]; with AR (gene 367) [3]; with AR (gene 367) [2]) was inactive.
`CCOC(=O)[C@@H](C)Oc1ccc(Oc2nc3ccc(Cl)cc3o2)cc1`: the concentration at half-maximal activity (AC50) in the experiment with AR (gene 367) [2] was 3.55 µM (active).
`CCCCCCCC(=O)OCCCCCC`: in experiment [1], the result was inactive.
Turning to `OCc1cccc(Oc2ccccc2)c1`, the result with AR (gene 367) [3] was inactive.
As to `CCCCCCCCC=CCCCCCCCC1=NCCN1CCO`, in experiment [1], the half-maximal activity concentration (AC50) was 10.9 µM (active). Also, the result with AR (gene 367) [3] and with AR (gene 367) [2] was inactive.
Regarding `CC1(C)C2=CCCC(C)(C)[C@]23CC[C@H]1C3`, the AC50 in experiment [1] is 78.4 µM (active).
As for `CCCCCCC(=O)c1ccccc1`, the outcome in experiment [1] was inactive.
For `CN(C)c1ccncc1`, the concentration at half-maximal activity (AC50) in experiment [1] was 32.7 µM (active).
With `CC(C=O)Cc1ccc(C(C)(C)C)cc1` (configuration not stated), in the experiment with AR (gene 367) [2], the compound was called inactive.
As for `Cc1cc(CCC(=O)OCCOCCOCCOC(=O)CCc2cc(C)c(O)c(C(C)(C)C)c2)cc(C(C)(C)C)c1O`, the call in experiment [1] was inactive.
On the same count and under the same terms, with `Cc1ncc[nH]1` the entry was “inactive”.
